This is an account of results in PubChem BioAssay (NCI).

The nature of assay [1]: NCI Yeast Anticancer Drug Screen. Data for the rad50 strain (AID 155).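 Further: 0% = growth of vehicle-only cultures of the same strain.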 Particulars: S. cerevisiae rad50 strain growth inhibition, stronger effect = higher value. An outline of the steps:
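Relative growth inhibition (compound vs vehicle) was measured in yeast with a defined repair-gene alteration.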

Assay [2] in a line: NCI Yeast Anticancer Drug Screen. Data for the mec2-1 strain (AID 157). Particulars: S. cerevisiae mec2-1 strain, stronger effect = higher value. Summed up: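 Cells of the genetically defined mec2-1 yeast strain are incubated with test compound. Inhibition of growth is calculated against vehicle-treated controls.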
Assay [3] in a line: NCI Yeast Anticancer Drug Screen. Data for the sgs1 mgt1 strain (AID 161).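 Further: 0% = growth of cultures given vehicle only.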 The following applies: S. cerevisiae sgs1 mgt1 strain, stronger effect = higher value. An outline of the steps: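 Read-out: growth inhibition vs vehicle controls. Cells: mutant yeast strain deficient in DNA damage repair.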
Assay [4] in a line: NCI Yeast Anticancer Drug Screen. Data for the cln2 rad14 strain (AID 165).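 Further: 0% = growth equal to vehicle treated cultures.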 The following applies: S. cerevisiae cln2 rad14 strain, stronger effect = higher value. An outline of the steps: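 The screen exposed genetically defined yeast (cln2 rad14) to test compounds and scored growth inhibition relative to vehicle-treated controls.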
A short description of assay [5]: NCI Yeast Anticancer Drug Screen. Data for the bub3 strain (AID 167). Particulars: S. cerevisiae bub3 mutant strain, stronger effect = higher value. An outline of the steps:
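Screening used yeast with an engineered genetic alteration affecting cell cycle control. Compound-exposed cultures were compared with vehicle cultures, and reduced growth was taken as inhibition.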

Assay [6] can be described thus: NCI Yeast Anticancer Drug Screen. Data for the mlh1 rad18 strain (AID 175). The following applies: S. cerevisiae mlh1 rad18 strain growth inhibition, stronger effect = higher value. An outline of the steps: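 Compound-treated yeast growth, normalised to vehicle controls. Strain bears defined DNA repair mutations.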
The mark [7] stands for this setting: at 5.0 µM (retest, dose inferred, filed as 0.5).
The mark [8] stands for this setting: at 50.0 µM (retest, dose inferred, filed as 5.0).

Where “and” joins values, the source holds several entries; their conditions need not be identical. Identical values can stand only once. The panel holds about 79,000 compounds, 15% with a hit somewhere; the sample as a whole holds those more often. Where a structure was tested more than once in an assay, its records may differ in their call. Calls of active or inactive are those of the source. No stated cut-off is given here; in the data, active means growth inhibition above about 70%; inactive means the rest.

Consider `Nc1ccc2cc3ccc(N)cc3nc2c1`, for which the growth inhibition in assay [1] (setting [7]) was 21% (inactive); in assay [1] (setting [8]) it was 86% (active); in assay [1] (at 50.0 µM), 38.1% (inactive) and 73.2% (active); in assay [2] (setting [7]), 9% (inactive); in assay [2] (setting [8]), 31% (inactive); in assay [2] (at 50.0 µM) it was 32.5% (inactive) and 54.3% (inactive). Besides, the growth inhibition in assay [3] (setting [7]) is 11% (inactive); in assay [3] (setting [8]), 37% (inactive); in assay [3] (at 50.0 µM) it was 3.15% (inactive) and 35% (inactive); in assay [4] (setting [7]), 12% (inactive); in assay [4] (setting [8]) it was 11% (inactive); in assay [4] (at 50.0 µM), 9.45% (inactive) and 69.2% (inactive). Further, the growth inhibition in assay [5] (setting [7]) was 6% (inactive); in assay [5] (setting [8]), 20% (inactive); in assay [5] (at 50.0 µM), 19.8% (inactive) and 36.3% (inactive); in assay [6] (setting [7]), 9% (inactive); in assay [6] (setting [8]) it was 51% (inactive); in assay [6] (at 50.0 µM), 15.5% (inactive) and 77% (active).
For the molecule `OC(c1nc2ccccc2[nH]1)C(O)C(O)C(O)c1nc2ccccc2[nH]1` (configuration not stated), the growth inhibition in assay [1] (setting [7]) is -2% (inactive); in assay [1] (setting [8]), -28% (inactive); in assay [1] (at 50.0 µM) it was -8.95% (inactive) and 19.2% (inactive); in assay [2] (setting [7]), -25% (inactive); in assay [2] (setting [8]), -18% (inactive); in assay [2] (at 50.0 µM), -15.1% (inactive) and 2.95% (inactive). The growth inhibition in assay [3] (setting [7]) was -20% (inactive); in assay [3] (setting [8]) it was 1% (inactive); in assay [3] (at 50.0 µM), -18.4% (inactive) and 17.9% (inactive); in assay [4] (setting [7]) it was 0% (inactive); in assay [4] (setting [8]) it was -3% (inactive); in assay [4] (at 50.0 µM) it was 2.25% (inactive) and -6.8% (inactive). For the same molecule, the growth inhibition in assay [5] (setting [7]) was -15% (inactive); in assay [5] (setting [8]) it was -28% (inactive); in assay [5] (at 50.0 µM), -38.5% (inactive) and 44.8% (inactive); in assay [6] (setting [7]), -22% (inactive); in assay [6] (setting [8]), -49% (inactive); in assay [6] (at 50.0 µM), 2.85% (inactive) and 22% (inactive).
Take `Cc1cc(C)[nH]c(=O)n1`: the growth inhibition in assay [1] (setting [7]) was -2% (inactive); in assay [1] (setting [8]), 16% (inactive); in assay [1] (at 50.0 µM), -22.4% (inactive) and 84.2% (active); in assay [2] (setting [7]), -1% (inactive); in assay [2] (setting [8]) it was 11% (inactive); in assay [2] (at 50.0 µM), -16.4% (inactive) and 2.9% (inactive). The growth inhibition in assay [3] (setting [7]) is 2% (inactive); in assay [3] (setting [8]), 7% (inactive); in assay [3] (at 50.0 µM) it was -9.15% (inactive) and 22.4% (inactive); in assay [4] (setting [7]), 6% (inactive); in assay [4] (setting [8]) it was 13% (inactive); in assay [4] (at 50.0 µM), -18.1% (inactive) and 22.9% (inactive). Further, the growth inhibition was -4% (inactive) in assay [5] (setting [7]); -2% (inactive) in assay [5] (setting [8]); -2.25% (inactive) and 14.7% (inactive) in assay [5] (at 50.0 µM); -2% (inactive) in assay [6] (setting [7]); 7% (inactive) in assay [6] (setting [8]); -14.6% (inactive) and 45.2% (inactive) in assay [6] (at 50.0 µM).
With `CC(=O)OC(c1ccccc1)c1ccc(Cl)cc1` (configuration not stated), the growth inhibition in assay [1] (setting [7]) is 3% (inactive); in assay [1] (setting [8]), 0% (inactive); in assay [1] (at 50.0 µM) it was -11% (inactive); in assay [2] (setting [7]), 7% (inactive); in assay [2] (setting [8]), 6% (inactive); in assay [2] (at 50.0 µM), 42.2% (inactive). For the same molecule, the growth inhibition in assay [3] (setting [7]) is 4% (inactive); in assay [3] (setting [8]) it was 8% (inactive); in assay [3] (at 50.0 µM), -0.4% (inactive); in assay [4] (setting [7]), 4% (inactive); in assay [4] (setting [8]), -14% (inactive); in assay [4] (at 50.0 µM), -1.9% (inactive). Besides, the growth inhibition in assay [5] (setting [7]) is 6% (inactive); in assay [5] (setting [8]) it was 8% (inactive); in assay [5] (at 50.0 µM) it was -5.65% (inactive); in assay [6] (setting [7]) it was 1% (inactive); in assay [6] (setting [8]), -1% (inactive); in assay [6] (at 50.0 µM), 2.9% (inactive).
Consider `OC(CN1CCCCC1)c1cc(-c2ccc(Cl)cc2)nc2cc(Cl)ccc12` (configuration not stated), for which the growth inhibition in assay [1] (setting [7]) was -6% (inactive); in assay [1] (setting [8]) it was 99% (active); in assay [1] (at 50.0 µM), 90.5% (active); in assay [2] (setting [7]), -13% (inactive); in assay [2] (setting [8]) it was 100% (active); in assay [2] (at 50.0 µM), 92.7% (active). The growth inhibition in assay [3] (setting [7]) was -4% (inactive); in assay [3] (setting [8]), 100% (active); in assay [3] (at 50.0 µM) it was 99.5% (active); in assay [4] (setting [7]) it was -7% (inactive); in assay [4] (setting [8]) it was 99% (active); in assay [4] (at 50.0 µM), 95.6% (active). Besides, the growth inhibition in assay [5] (setting [7]) is -7% (inactive); in assay [5] (setting [8]), 99% (active); in assay [5] (at 50.0 µM) it was 99.4% (active); in assay [6] (setting [7]), 18% (inactive); in assay [6] (setting [8]), 99% (active); in assay [6] (at 50.0 µM), 99.2% (active).
Regarding `CCCCCCCCCCCCCCCCBr`, the growth inhibition in assay [1] (setting [7]) is -1% (inactive); in assay [1] (setting [8]), 0% (inactive); in assay [1] (at 50.0 µM), 99.5% (active); in assay [2] (setting [7]), -2% (inactive); in assay [2] (setting [8]), 0% (inactive); in assay [2] (at 50.0 µM), 99.7% (active). For the same molecule, the growth inhibition in assay [3] (setting [7]) was -2% (inactive); in assay [3] (setting [8]), 8% (inactive); in assay [3] (at 50.0 µM), 99.3% (active); in assay [4] (setting [7]), 4% (inactive); in assay [4] (setting [8]), 1% (inactive); in assay [4] (at 50.0 µM), 98.8% (active). The growth inhibition in assay [5] (setting [7]) was -2% (inactive); in assay [5] (setting [8]) it was -3% (inactive); in assay [5] (at 50.0 µM) it was 99.5% (active); in assay [6] (setting [7]) it was 6% (inactive); in assay [6] (setting [8]), -5% (inactive); in assay [6] (at 50.0 µM), 99.2% (active).
For the molecule `COc1cc2c3c(c1)SCCC(=O)N3CCN2`, the growth inhibition in assay [1] (setting [7]) was 17% (inactive); in assay [1] (setting [8]) it was 17% (inactive); in assay [1] (at 50.0 µM), 71.7% (active); in assay [2] (setting [7]) it was 4% (inactive); in assay [2] (setting [8]), 4% (inactive); in assay [2] (at 50.0 µM), 81.2% (active). Further, the growth inhibition was 15% (inactive) in assay [3] (setting [7]); 15% (inactive) in assay [3] (setting [8]); -22.6% (inactive) in assay [3] (at 50.0 µM); -4% (inactive) in assay [4] (setting [7]); -4% (inactive) in assay [4] (setting [8]); 80.4% (active) in assay [4] (at 50.0 µM). Moreover, the growth inhibition in assay [5] (setting [7]) was 0% (inactive); in assay [5] (setting [8]) it was 0% (inactive); in assay [5] (at 50.0 µM) it was 73.3% (active); in assay [6] (setting [7]), 14% (inactive); in assay [6] (setting [8]) it was 14% (inactive); in assay [6] (at 50.0 µM), 45.7% (inactive).
As for `CC(=O)OC1CC2C(C)(C)C(=O)C=C[C@]2(C)C2CCC3(C)C(=CC(=O)C3c3ccoc3)[C@]12C` (some centres not stated), the growth inhibition in assay [1] (setting [7]) was -4% (inactive); in assay [1] (setting [8]), 40% (inactive); in assay [1] (at 50.0 µM), 65.4% (inactive); in assay [2] (setting [7]), -8% (inactive); in assay [2] (setting [8]), 38% (inactive); in assay [2] (at 50.0 µM) it was 65.3% (inactive). The growth inhibition is -1% (inactive) in assay [3] (setting [7]); 86% (active) in assay [3] (setting [8]); 87% (active) in assay [3] (at 50.0 µM); 19% (inactive) in assay [4] (setting [7]); 52% (inactive) in assay [4] (setting [8]); 18.7% (inactive) in assay [4] (at 50.0 µM). Further, the growth inhibition is 7% (inactive) in assay [5] (setting [7]); 58% (inactive) in assay [5] (setting [8]); 56.9% (inactive) in assay [5] (at 50.0 µM); -1% (inactive) in assay [6] (setting [7]); 52% (inactive) in assay [6] (setting [8]); 56.4% (inactive) in assay [6] (at 50.0 µM).
`Fc1ccc2nc3ccccc3nc2c1`: the growth inhibition was 3% (inactive) in assay [1] (setting [7]); 40% (inactive) in assay [1] (setting [8]); 77.5% (active) in assay [1] (at 50.0 µM); 5% (inactive) in assay [2] (setting [7]); 27% (inactive) in assay [2] (setting [8]); 49.2% (inactive) in assay [2] (at 50.0 µM). Also, the growth inhibition in assay [3] (setting [7]) was 0% (inactive); in assay [3] (setting [8]), 10% (inactive); in assay [3] (at 50.0 µM), 22.6% (inactive); in assay [4] (setting [7]) it was -6% (inactive); in assay [4] (setting [8]) it was 10% (inactive); in assay [4] (at 50.0 µM) it was 29.5% (inactive). The growth inhibition is 5% (inactive) in assay [5] (setting [7]); 24% (inactive) in assay [5] (setting [8]); 42.5% (inactive) in assay [5] (at 50.0 µM); 2% (inactive) in assay [6] (setting [7]); 27% (inactive) in assay [6] (setting [8]); 76.3% (active) in assay [6] (at 50.0 µM).
